Results as given in PubChem BioAssay AID743449 (Broad Institute, 2014).
Screen size: about 9,900 compounds; about 90 (0.9%) were called active. Not shown: some 2% with an inconclusive outcome. The list comes from a sample in which actives are over-represented; it also holds similar structures and randomly drawn compounds. Values without a mark were called inactive.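 Rule for the calls: active = mean normalized replicate activity at least 50 and at least half of replicates each reaching 50; inconclusive = only one of the two criteria met; inactive = neither criterion met.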

Assay: reduction of CTGF mRNA in DLD1 cells – DLD1 colon cancer cells, RT-qPCR, single point, primary screen (AID 743449);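 note: 0% = neutral control wells and 100% = dasatinib control wells; higher means stronger suppression of CTGF expression like dasatinib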
Details: 24 h, at 12.5 µM, stronger effect = higher value

Row | SMILES | inhibition
1 | COc1ccc2c3c([nH]c2c1)[C@H](CO)N(C(=O)c1ccccn1)CC31CCN(S(C)(=O)=O)CC1 | -21.9%
2 | CCS(=O)(=O)Nc1ccc2c(c1)C(=O)N(C)[C@H]1CC[C@H](CC(=O)NCc3ccc(OC)cc3)O[C@@H]1CO2 | -27.1%
3 | COc1ccccc1NC(=O)N1CCCCN2[C@@H](CO)[C@@H](c3ccc(-c4cccc(C#N)c4)cc3)[C@@H]2C1 | -18.2%
4 | COc1ccccc1-c1ccc2c(c1)[C@H]1[C@H](CCN1S(=O)(=O)c1ccc(C)cc1)[C@@H](CO)N2 | 17.3%
5 | COCC(=O)N1CC[C@@H]2[C@H](CO)Nc3ccc(C#Cc4ccc(F)cc4)cc3[C@@H]21 | 51.2% (active)
6 | COc1ccccc1C(=O)Nc1ccc2c(c1)C(=O)N(C)C[C@H](OC)[C@@H](C)CN(C(C)=O)[C@@H](C)CO2 | 64.2% (active)
7 | C[C@@H]1CN([C@@H](C)CO)C(=O)c2cccc(NS(=O)(=O)c3ccc(F)cc3)c2O[C@@H]1CN(C)Cc1ccc(Cl)c(Cl)c1 | -11.4%
8 | O=C(c1cccc(F)c1)N1CCCCN2[C@H](CO)[C@@H](c3ccc(C#CC4(O)CCCC4)cc3)[C@@H]2C1 | -4.53%
9 | O=C1C[C@H](c2ccccc2)C(=O)N[C@H](c2ccccc2)C/C=C\C[C@H](c2ccccc2)N1 | -5.88%
10 | O=C(CN1CCOCC1)N1CC(=O)N2[C@H](CO)[C@H](c3ccc(-c4cccc(F)c4)cc3)[C@@H]2C1 | -2.97%
11 | COc1ccccc1S(=O)(=O)N1CC[C@@H]2[C@@H](CO)N(C)c3ccc(-c4cccc(C#N)c4)cc3[C@@H]21 | 32%
12 | COc1ccccc1C(=O)Nc1ccc2c(c1)C(=O)N(C)C[C@H](OC)[C@H](C)CN(C(C)=O)[C@H](C)CO2 | -22.7%
13 | CCNC(=O)C[C@H]1CC[C@@H]2[C@H](COC[C@H](O)CN2C(=O)C2CCCC2)O1 | -1.66%
14 | O=C(C[C@@H]1CC[C@H]2[C@@H](COC[C@H](O)CN2C(=O)Nc2ccc(Cl)cc2)O1)NCC1CCCCC1 | 4.31%
15 | COc1ccc(S(=O)(=O)Nc2ccc3c(c2)C(=O)N([C@H](C)CO)C[C@H](C)[C@H](CN(C)S(=O)(=O)c2ccc(Cl)cc2)OCCCC[C@@H](C)O3)cc1 | -2.26%
16 | O=C(Nc1ccc(F)cc1)N1CC(=O)N2[C@H](CO)[C@@H](c3ccc(C#Cc4cccnc4)cc3)[C@@H]2C1 | -8.94%
17 | CO[C@@H](CN(C)S(=O)(=O)c1cccc(Cl)c1)[C@H](C)CN(C(=O)Nc1ccccc1F)[C@H](C)CO | -17%
18 | O=C(C1CCOCC1)N1C[C@H]2[C@@H](c3ccccc31)[C@H](CO)N2C(=O)Cc1ccccn1 | -3.22%
19 | COc1ccccc1NC(=O)N1CCCCN2[C@@H](CO)[C@H](c3ccc(-c4cccc(C#N)c4)cc3)[C@@H]2C1 | 75% (active)
20 | C[C@@H]1CN([C@H](C)CO)C(=O)c2ccccc2-c2ccccc2CO[C@@H]1CN(C)Cc1ccc(Oc2ccccc2)cc1 | 83.9% (active)
21 | COc1ccc(S(=O)(=O)Nc2ccc3c(c2)C(=O)N([C@@H](C)CO)C[C@@H](C)[C@@H](CN(C)Cc2ccc(C(F)(F)F)cc2)OCCCC[C@H](C)O3)cc1 | -37.9%

Row | SMILES | inhibition
22 | CCCC#Cc1ccc([C@@H]2[C@H]3CN(S(=O)(=O)c4ccccc4C)CC(=O)N3[C@H]2CO)cc1 | 26.1%
23 | COc1cccc(NC(=O)C[C@@H]2CC[C@@H]3[C@H](COc4ccc(NS(=O)(=O)c5cccc(F)c5)cc4C(=O)N3C)O2)c1 | -76.5%
24 | CCCN1C[C@H](C)[C@@H](OC)CN(C)C(=O)c2cc(NS(=O)(=O)c3ccccc3)ccc2OC[C@H]1C | 2.69%
25 | COCC(=O)N1[C@H](CO)[C@@H](c2ccccc2)C12CN(C(=O)c1ccccc1)C2 | -0.941%
26 | O=C(c1cccc(F)c1)N1CCCCN2[C@H](CO)[C@H](c3ccc(C#CC4(O)CCCC4)cc3)[C@H]2C1 | 11.6%
27 | CC(C)[C@@H]1CC=CC[C@H](C)Oc2ccccc2C(=O)N(C)[C@@H](Cc2ccccc2)C(=O)N1 (mixture of isomers) | 15.6%
28 | COc1cccc(C#Cc2ccc3c(c2)O[C@H](CN(C)C(=O)CN2CCOCC2)[C@H](C)CN([C@@H](C)CO)S3(=O)=O)c1 | 22.3%
29 | O=C(c1cccc(F)c1)N1CCCCN2[C@H](CO)[C@H](c3ccc(C#CC4(O)CCCC4)cc3)[C@@H]2C1 | 58.8% (active)
30 | CC(C)(C)[S@](=O)N1Cc2cc(C(=O)NCc3ccccn3)nc(-c3cccc(-c4ccccc4F)c3)c2[C@@H]1CCO | 53% (active)
31 | COc1ccc(NC(=O)N(C)C[C@H]2Oc3c(NC(=O)CCCCCC(=O)Nc4ccccc4N)cccc3C(=O)N([C@@H](C)CO)C[C@@H]2C)cc1 | 30.8%
32 | COc1ccc2c3c([nH]c2c1)[C@H](CO)NCC31CCN(C(=O)Cc2cccnc2)CC1 | 51% (active)
33 | O=C(Nc1ccc(F)cc1)N1C[C@@H]2[C@H](c3ccccc31)[C@@H](CO)N2Cc1ccccc1Cl | -18.1%
34 | C[C@H]1CN([C@@H](C)CO)C(=O)c2ccccc2-c2ccccc2CO[C@H]1CN(C)Cc1ccccc1C(F)(F)F | 12.5%
35 | CS(=O)(=O)N1[C@@H](C#N)[C@H](c2ccc(C#Cc3cccc(F)c3)cc2)[C@@H]1CO | -161%
36 | C[C@H](CO)N1C[C@H](C)[C@H](CN(C)Cc2ccc3c(c2)OCCN3C)OCc2ccccc2-c2ccccc2C1=O | -137%
37 | O=C(C[C@@H]1CC[C@@H]2[C@H](COC[C@H](O)CN2C(=O)c2ccc(F)cc2)O1)N1CCCCC1 | 4.67%
38 | O=C(C[C@H]1CC[C@H]2[C@@H](COC[C@@H](O)CN2C(=O)c2ccc(F)cc2)O1)N1CCCCC1 | -4.99%
39 | CO[C@@H]1CN(C)C(=O)c2ccc(NC(=O)c3nc4ccccc4s3)cc2OC[C@@H](C)N(Cc2cccnc2)C[C@H]1C | 68.4% (active)
40 | O=C(C[C@H]1CC[C@H]2[C@@H](COC[C@@H](O)CN2C(=O)c2ccc3c(c2)OCO3)O1)NC1CCC1 | 11%
41 | C[C@@H]1CN([C@@H](C)CO)C(=O)c2cc(NC(=O)Nc3cccc4ccccc34)ccc2O[C@@H](C)CCCCO[C@@H]1CN(C)Cc1ccc(C(F)(F)F)cc1 | -20.9%
42 | O=C(CN1CCOCC1)N1CC[C@@H]2[C@H](CO)Nc3ccc(-c4ccccc4F)cc3[C@@H]21 | -17.8%

Row | SMILES | inhibition
43 | COc1ccc(S(=O)(=O)Nc2ccc3c(c2)C(=O)N([C@@H](C)CO)C[C@H](C)[C@@H](CN(C)S(=O)(=O)c2ccc(Cl)cc2)OCCCC[C@@H](C)O3)cc1 | 50.6% (active)
44 | C[C@@H]1CN([C@H](C)CO)C(=O)CCCn2nncc2CO[C@@H]1CN(C)C(=O)c1cc(-c2ccccc2)on1 | 66% (active)
45 | COc1cccc(C(=O)Nc2ccc3c(c2)C(=O)N(C)[C@@H]2CC[C@H](CC(=O)N[C@@H](C)c4ccccc4)O[C@@H]2CO3)c1 | -43.4%
46 | O=C(Nc1ccc2c(c1)[C@@H]1C[C@H](CC(=O)N3CCc4ccccc4C3)O[C@@H](CO)[C@@H]1O2)c1ccc2c(c1)OCO2 | -4.94%
47 | Cc1ccc(S(=O)(=O)N2CC[C@@H]3[C@H]2c2cc(-c4cccc(C(=O)N(C)C)c4)ccc2N[C@@H]3CO)cc1 | 68.4% (active)
48 | C[C@@H]1CN([C@H](C)CO)C(=O)c2ccccc2-c2ccccc2CO[C@@H]1CN(C)Cc1cccc2c1OCCCO2 | 59.4% (active)
49 | O=C(CC1CC1)N1CC(=O)N2[C@H](CO)[C@@H](c3ccc(C#Cc4cccc(F)c4)cc3)[C@H]2C1 | 50.5% (active)
50 | C[C@H](CO)N1C[C@H](C)[C@@H](CN(C)S(=O)(=O)c2cn(C)cn2)OCc2ccccc2-c2ccccc2C1=O | 13.5%
51 | CN1C(=O)c2cc(NC(=O)c3cccc(Cl)c3)ccc2OC[C@H]2O[C@@H](CC(=O)NC3CCCCC3)CC[C@H]21 | 19.3%
52 | N#C[C@H]1[C@@H](c2ccccc2)[C@H](CO)N1C(=O)c1cc(Cl)cc(Cl)c1 | 26.8%
53 | C[C@H](CO)N1C[C@H](C)[C@@H](CN(C)C(=O)Nc2ccccc2)OCCCC[C@H](C)Oc2ccc(NC(=O)Nc3ccccc3)cc2C1=O | 20%
54 | CC(C)(C)[S@](=O)N1Cc2cc(C(=O)NC3CCC3)nc(-c3cccc(-c4ccccc4F)c3)c2[C@@H]1CCO | 41%
55 | N#Cc1cccc(-c2ccc3c(c2)[C@H]2[C@H](CCN2S(=O)(=O)c2ccc(F)cc2)[C@H](CO)N3)c1 | 20.1%
56 | O=S(=O)(c1ccccc1)N1CCCCN2[C@@H](CO)[C@H](c3ccc(C#CC4CCCC4)cc3)[C@@H]2C1 | 1.07%
57 | CC(C)c1cccc(NC(=O)C[C@H]2CC[C@H]3[C@@H](COc4ccc(NC(=O)NCc5ccccc5)cc4C(=O)N3C)O2)c1 | 22.2%
58 | C[C@@H]1CN([C@H](C)CO)C(=O)Cc2cc(NS(=O)(=O)c3cccs3)ccc2O[C@@H]1CN(C)CC1CCCCC1 | 1.75%
59 | CNC[C@H]1Oc2c(NC(=O)Nc3cccc4ccccc34)cccc2C(=O)N([C@H](C)CO)C[C@@H]1C | 50.9% (active)
60 | COc1ccc2c3c([nH]c2c1)[C@H](CO)NCC31CN(C(=O)Nc2c(C)noc2C)C1 | -10.8%
61 | C[C@H]1CN([C@@H](C)CO)C(=O)c2ccccc2-c2ccccc2CO[C@H]1CN(C)Cc1ccc(Oc2ccccc2)cc1 | 47.8%
62 | C[C@@H]1CN([C@H](C)CO)C(=O)Cc2cc(N(C)C)ccc2O[C@H]1CN(C)Cc1ccc(-c2ccccc2)cc1 | -24.6%
